# The source made the active and inactive calls. The rule behind the calls is not given here.
# Target: Pantothenate synthetase (Mycobacterium tuberculosis (strain ATCC 25618 / H37Rv)) (UniProt P9WIL5)
# Test: Recombinant Mtb pantothenate synthetase (PanC) inhibitors, coupled enzyme, confirmatory (AID 375);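 note: 0% = full reaction with vehicle and 100% = no enzyme background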
# Details: coupled enzyme assay; at 10 µM, stronger effect = higher value
# Pantothenate synthetase (Mycobacterium tuberculosis (strain ATCC 25618 / H37Rv)), sequence (P9WIL5 whole entry, looked up): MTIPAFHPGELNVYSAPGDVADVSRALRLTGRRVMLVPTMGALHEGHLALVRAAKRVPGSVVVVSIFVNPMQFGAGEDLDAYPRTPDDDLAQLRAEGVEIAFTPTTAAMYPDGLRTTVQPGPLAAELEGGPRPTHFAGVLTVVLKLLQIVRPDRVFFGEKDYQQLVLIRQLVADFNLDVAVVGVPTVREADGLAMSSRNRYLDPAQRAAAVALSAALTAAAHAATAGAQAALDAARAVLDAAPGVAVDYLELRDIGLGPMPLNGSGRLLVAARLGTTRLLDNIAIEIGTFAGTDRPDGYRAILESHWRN
row,SMILES,inhibition
1,CN(C)CCOC(c1ccccc1)c1ccccc1 (tested in a mixture with another compound),0% (inactive)
2,OCCNC1=NCCN1,1% (inactive)
3,CC1CCCC(NC(=O)CSc2ncccc2C(=O)O)C1C (stereo not given),0% (inactive)
4,C=CCn1c(-c2ccc(OC)cc2)nc2ccccc21,0% (inactive)
5,O=c1[nH]c(=O)n([C@H]2C[C@H](O)[C@@H](CO)O2)cc1F,0% (inactive)
6,N#C/C(C(=O)N1CCOCC1)=C1/SC=C(c2ccccc2)N1c1ccccc1,7% (inactive)
7,CCN(Cc1nc2cc(OC)c(OC)cc2c(=O)[nH]1)C(=O)c1ccc(S(=O)(=O)N(C)C)cc1,0% (inactive)
8,COc1ccc(Cl)cc1-c1n[nH]c(=S)o1,0% (inactive)
9,O=C(NS(=O)(=O)c1ccc(NC(=O)C2CCCO2)cc1)c1ccccc1 (stereo not given),0% (inactive)
10,CC(=O)c1coc2ccc(OCC(=O)O)cc12,0% (inactive)
11,CCOC(=O)c1cnc(-n2nc(C)cc2C)nc1N1CC(C)OC(C)C1 (stereo not given),0% (inactive)
12,O=C(Nc1ccncc1)c1cc2ccccc2o1,3% (inactive)
13,CC(=O)[C@H]1[C@H](C#N)C[C@H]2[C@@H]3CC=C4C[C@@H](O)CC[C@]4(C)[C@H]3CC[C@@]21C,0% (inactive)
14,Cc1ccc(S(=O)(=O)C2(C(=O)NC3CCCC3)CC2)cc1,9% (inactive)
15,CCOc1ccc(C2CC(c3cccc(OC)c3)Nc3nc(N)nn32)cc1 (stereo not given),0% (inactive)
16,CCN(CC)S(=O)(=O)c1ccc2c(c1)c(=O)c(C(=O)NCCOC)cn2C,1% (inactive)
17,N#CC1=C(N)N(c2ccccc2)C(c2ccco2)C1(C#N)C#N (stereo not given),2% (inactive)
18,Cc1ncc(CO)c2c1OC(C)(C)OC2,0% (inactive)
19,CC(=O)OC(C)C[N+](C)(C)C (stereo not given),3% (inactive)
20,Cc1ccc(-c2nc(-c3cccnc3)no2)c(C)c1,5% (inactive)

row,SMILES,inhibition
1,CC1(C)NC(=O)N(CCCOc2ccc(Br)cc2Cl)C1=O,0% (inactive)
2,CC1CCN(C(=O)c2ccc(C(=O)N3CCC(C)CC3)cc2)CC1,0% (inactive)
3,CCc1ccc(NS(=O)(=O)c2ccc3[nH]cc(C(=O)N4CCCCC4)c(=O)c3c2)cc1,0% (inactive)
4,CCCc1cc(C(=O)Nc2ccccc2C(=O)OC)no1,0% (inactive)
5,O=C(COC(=O)C1CC2C=CC1C2)Nc1ccc2c(c1)OC(F)(F)O2 (stereo not given),0% (inactive)
6,Cc1ccc(S(=O)(=O)NCCN2CCOCC2)cc1C,3% (inactive)
7,N#Cc1cc2c(nc1SCC(=O)Nc1sc3c(c1C#N)CCC3)CCCCC2,0% (inactive)
8,CCOCC(=O)Nc1nc2ccc(OC)cc2s1,0% (inactive)
9,COc1ccc(S(=O)(=O)N2CCN(S(=O)(=O)c3ccc4c(c3)OCCO4)CC2)cc1C,0% (inactive)
10,CCCC(C)C1C(C#N)=C(N)Oc2cc(C)oc(=O)c21 (stereo not given),1% (inactive)
11,O=C(NC1CCCC1)c1ccc(S(=O)(=O)N2CCCC2)cc1,0% (inactive)
12,Cn1c(=O)c2ncn(CC(=O)NCCOc3ccccc3)c2n(C)c1=O,0% (inactive)
13,COC(=O)c1ccccc1NC(=O)c1cc(-c2ccc(OC)c(OC)c2)on1,0% (inactive)
14,COc1ccc(S(=O)(=O)N2CCN(CC(=O)Nc3ccc(C)c(F)c3)CC2)cc1,0% (inactive)
15,CCOc1ccc(S(=O)(=O)n2nc(C)cc2C)c2ccccc12,0% (inactive)
16,CC(=O)N(CCc1ccccc1C)Cc1cc2cc3c(cc2[nH]c1=O)OCO3,7% (inactive)
17,COc1ccc(-c2c(C(F)(F)F)oc3c(CN4CCN(C)CC4)c(O)ccc3c2=O)cc1,4% (inactive)
18,CCOc1ccc(C2CC(c3ccccc3C)n3nc(N)nc3N2)cc1 (stereo not given),0% (inactive)
19,Cc1c(C(=O)NC2CC2)oc2ccc(S(=O)(=O)N3CCCCCC3)cc12,0% (inactive)
20,CC(C)CCn1c(N)c(S(=O)(=O)c2cccs2)c2nc3ccccc3nc21,0% (inactive)

# — PubChem BioAssay
